Experimental data from PubChem BioAssay (EPA / NIEHS).
Calls of active or inactive are those of the source. Rule for the calls: active = hit-call score of the fitted dose curve at least 0.9, where 1 is the maximum; inactive = score below 0.9.

read-out: Early growth response protein 1 (EGR1) transcription factor, EGR1 (gene 1958); test: LTEA_HepaRG_EGR1: Life Technologies and Expression Analysis (LTEA) Assay for Early growth response protein 1 (EGR1) transcription factor using HepaRG (AID 2283490); settings: mRNA level, 48 h; actives raise or lower the signal
Protocol: LTEA_HepaRG is a cell based, multiplexed-readout assay that uses HepaRG, a human liver cell line, with measurements taken at 48 hours after chemical dosing on a 96-well plate.LTEA_HepaRG_EGR1 is one of 102 assay component(s) measured in the LTEA HepaRG cell culture assay. It is a marker of Cell proliferation, survival, death.Data from the assay component LTEA_HepaRG_EGR1 was analyzed into 1 endpoint. This assay endpoint, LTEA_HepaRG_EGR1, was analyzed with bidirectional fitting relative to DMSO as the negative control and baseline of activity. Using a type of inducible reporter, measures of mRNA induction for gain or loss-of-signal activity can be used to understand regulation of transcription factor activity. To generalize the intended target to other relatable targets, this assay endpoint is annotated to the dna binding intended target family, where the subfamily is zinc finger.
A total of 1060 chemcials from the ToxCast library were tested in eight-point concentration-response experiments. Cell culture and cytotoxicity assays were conducted at Thermo Fisher Scientific's Custom Services facility (Madison, WI). A single lot of human HepaRG cells (Thermo Fisher Scientific, Frederick, MD) was used for the cell culture experiments. 96-well format collagen type I coated plates of human HepaRG cells were prepared using established methods. Briefly, cryopreserved HepaRG cells were thawed, plated at a density of approximately 100,000 cells/well in HepaRG Thaw, Plate, and General Purpose media (HPRG770, Thermo Fisher Scientific), and incubated for 48 hours. 0.5% DMSO was selected as vehicle control to balance the requisite need of DMSO in HepaRG cultures to maintain differentiation (for example, baseline metabolism, proportions of hepatocytes vs. cholangiocytes), while enabling further hepatic receptor pathway activation (for example, PXR and CAR) in response to chemical exposure. 48 hours after plating, the culture medium was replaced with HepaRG Serum-Free Incudtion Media. Cells were exposed to each test chemical in duplicate and maintained in CO2 incubators for another 48 hours. Chemical plates were thawed to room temperature and 200x concentrations of treatment groups were prepared. 8-point conentration-reponse curves were made with the highest exposure at 100 uM, followed by half-log dilutions, all in 0.5% DMSO. Each test plate contained variouse controls, induction positive controls (1mM phenobarbital), cytotoxicity positive controls ([…] aflatoxin B1), vehicle controls (0.5% DMSO), and total lysis controls (0.5% DMSO). Cell morphology images were taken using an Essen IncuCyte FLR automated microscope, with six 96-well plates imaged in about 24 minutes. Images were captured and exported and JPEG files. Spent culture media was transfered to black-well plates for the LDH assay, and remaining media was sorted at -80 C for later use. Cells were treated with RLT buffer and frozen until shipped for gene expression analysis. Total RNA was isolated from the cell suspension in 75 uL of Buffer RLT (Qiagen, Germantown, MD 20874) by Quintiles/Expression Analysis (Durham, NC) using a custom isolation procedure. Total RNA from each plate well was transferred to a preamplification plate. Fluidigm's 96.96 Dynamic ArrayTM (Fluidigm, Amsterdam, the Netherlands) technology was used for gene expression analyses by quantitative reverse transcription polymerase chain reaction (qRT-PCR, performed by Quintiles/Expression Analysis, Durham, NC)89. Standard TaqManTM Assays (Applied Biosystems/ThermoFisher Scientific, Foster City, CA) were used to assess the expression of 93 genes selected based on their selectivity and sensitivity to important hepatic receptors known to be modulated by environmental chemicals; importance in human hepatocyte functionality; and hepatotoxicity. […]

Row | SMILES | outcome | AC50
1 | O=c1ccc2ccccc2o1 | inactive | –
2 | CCOC(=O)O[C@H](C)OC(=O)c1ccc2c(c1)cc(C(=O)NC1CCN(C(C)C)CC1)n2Cc1cc(-c2ccc(Cl)s2)on1 | inactive | –
3 | CC(C)(C)c1csc(-c2cc3cc(OCc4ccccc4CC(=O)O)ccc3o2)n1 | – | 89.5 µM (active)
4 | O=C(OCCCCCCOC(=O)c1ccccc1)c1ccccc1 | inactive | –
5 | CCN(Cc1cccnc1)C(=O)c1cccc(Cl)c1[C@]1(C)C(=O)N(Cc2ccc(OC)cc2OC)c2ccc(Cl)cc21 | inactive | –
6 | CCCOC(=O)c1cc(O)c(O)c(O)c1 | inactive | –
7 | O=C(O)Cc1cc(I)c(Oc2ccc(O)c(I)c2)c(I)c1 | inactive | –
8 | O=C=NCCCCCCN=C=O | inactive | –
9 | OCCO | inactive | –
10 | O=c1[nH]sc2ccccc12 | inactive | –
11 | O=C1CCC(C2CCCCC2)CC1 | inactive | –
12 | CN1C(=O)N(c2ccccc2Br)Cc2cnc(Nc3ccc4c(c3)OCC(CO)O4)nc21 (stereo not given) | – | 24 µM (active)
13 | CN(C)c1ccc(C(=C2C=CC(=[N+](C)C)C=C2)c2ccc(N(C)C)cc2)cc1 | – | 67.6 µM (active)
14 | CCO[Si](CCCNC(N)=O)(OCC)OCC | inactive | –
15 | Clc1cc(Cl)c2c(c1)N=C1CCCCCN1C2 | inactive | –
16 | Cc1c2ccccc2c(C)c2c1ccc1ccccc12 | inactive | –
17 | CC1=CC(=O)/C(=C(/C)O)C(=O)O1 | inactive | –
18 | O=C1O[C@H]([C@@H](O)CO)C(O)=C1O | inactive | –
19 | CN1C(=O)CC[C@H]1c1cccnc1 | inactive | –
20 | COc1ccc2cc(S(=O)(=O)N[C@H](CC(=O)N[C@H](Cc3ccc(CN4[C@H](C)CCC[C@@H]4C)cc3)C(=O)N(C)C(C)C)c3ccc4c(c3)OCO4)ccc2c1 | – | 33.3 µM (active)

Row | SMILES | outcome | AC50
21 | CC[C@H](NC(=O)c1cc(F)ccc1NS(=O)(=O)c1cccc2cccnc12)c1ccccc1 | inactive | –
22 | OC12N=C(c3ccccc3)SC1Cc1cc(Cl)ccc12 (stereo not given) | inactive | –
23 | C[C@]12CC[C@@H]3c4ccc(O)cc4CC[C@H]3[C@@H]1CC[C@H]2O | inactive | –
24 | O=C(O)c1ccccc1C(=O)OCc1ccccc1 | inactive | –
25 | O=c1c(-c2ccc(O)cc2)coc2cc(O)cc(O)c12 | inactive | –
26 | CC[C@@H]1C[C@H](N(Cc2cc(C(F)(F)F)cc(C(F)(F)F)c2)C(C)=O)c2cc(C(F)(F)F)ccc2N1C(=O)OC(C)C | inactive | –
27 | Cc1cc2c(cc1C(F)(F)F)N(C(=O)Nc1ccc(Oc3cccnc3C)nc1)CC2 | inactive | –
28 | CCCCCCCCCCCO | inactive | –
29 | CC(C)(c1cc(Br)c(O)c(Br)c1)c1cc(Br)c(O)c(Br)c1 | – | 76.1 µM (active)
30 | Cc1cccc2ccccc12 | inactive | –
31 | CC(O)CC(C)(C)O (stereo not given) | inactive | –
32 | COc1cc(C(=O)NC2CCN(C)CC2)ccc1Nc1ncc2c(n1)N(C1CCCC1)CC(F)(F)C(=O)N2C | – | 9.31 µM (active)
33 | c1ccc2ccccc2c1 | inactive | –
34 | CCCCCCCCCC(=O)O | inactive | –
35 | Cc1cn([C@H]2C[C@H](N=[N+]=[N-])[C@@H](CO)O2)c(=O)[nH]c1=O | inactive | –
36 | CCCC(=O)OCCC(C)C | inactive | –
37 | CCCCOC(=O)CC(CC(=O)OCCCC)(OC(C)=O)C(=O)OCCCC | inactive | –
38 | Oc1ccc2ccccc2c1 | inactive | –
39 | Oc1ccccc1 | inactive | –
40 | O=C1c2ccccc2C(=O)N1CCc1noc(-c2ccc(CN3CCCCCC3)s2)n1 | inactive | –
